FBA Mtb inh: inhibitors of M. tuberculosis fructose-bisphosphate aldolase. 2.3% of 360,000 active. inhibition, % at 1 µM. P9WQA3. purified M. tuberculosis FBA, fluorescence read-out. AID 588726;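 further: 0% = vehicle and 100% = reference inhibitor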
Target sequence (P9WQA3 whole entry, looked up): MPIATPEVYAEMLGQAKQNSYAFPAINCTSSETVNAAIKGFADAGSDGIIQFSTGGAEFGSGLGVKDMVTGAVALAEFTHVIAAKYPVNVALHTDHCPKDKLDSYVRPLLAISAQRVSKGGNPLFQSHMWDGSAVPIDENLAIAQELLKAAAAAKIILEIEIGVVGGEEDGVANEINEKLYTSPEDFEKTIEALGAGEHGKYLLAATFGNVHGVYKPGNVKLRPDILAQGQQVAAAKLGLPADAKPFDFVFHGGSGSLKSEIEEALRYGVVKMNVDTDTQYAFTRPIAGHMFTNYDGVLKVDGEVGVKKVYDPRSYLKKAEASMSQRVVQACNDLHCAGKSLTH
GDH-TPI counter-1: counter-screen for M. tuberculosis FBA inhibitors: GDH-TPI coupled enzymes. AID 588335. 1.2% of 360,000 active. GDH-TPI coupled enzyme counterscreen, NADH absorbance. inhibition, % at 4.8 µM; in the data active means inhibition above about 30%;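 further: 0% = DMSO wells and 100% = wells lacking the enzyme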
FadD28 binding: blocks FadD28 binding to the bisubstrate probe | AID 588549 | fluorescence polarization | 0.22% of 360,000 active | inhibition, % at 12.5 µM; in the data active means inhibition above about 8.5%, passing the limit was not always enough
Mtb hypoxia rep: Mtb hypoxia fluorescent reporter inhibition; M. tuberculosis hypoxia-regulated fluorescent reporter, fluorescence; fluorescence inhibition, % (concentration not given with the values); 0.1% of 300,000 active; AID 1159583; in the data active means fluorescence inhibition mostly above about 23%, no sharp cut-off; inactive means mostly below about 17%
Mtb BioA inh: blocks M. tuberculosis BioA enzyme activity | purified M. tuberculosis BioA enzyme, plate reader | inhibition, % at 9.99 µM | 0.096% of 360,000 active; in the data active means inhibition above about 40%
Mtb FBA confirm: Mtb FBA inhibition, confirmed. inhibition, % at 1 µM. shares compounds with FBA Mtb inh. 78% of 5,600 active. purified M. tuberculosis FBA, fluorescence read-out;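 further: 0% = vehicle wells and 100% = reference inhibitor wells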
GDH-TPI counter-2: inhibits GDH-TPI coupling enzymes, flagging Mtb FBA hits | shares compounds with FBA Mtb inh | GDH-TPI coupled enzyme counterscreen, fluorescence | inhibition, % at 1 µM | 81% of 5,600 active | AID 652141; in the data active means inhibition above about 10%
Active calls of the source: *; / = not tested or not shown; + = active, no number. Most compounds without a hit are left out; they make up all but 2.9% or so of the library. Unless noted, no stated cut-off is given here; in the data, active means inhibition above about 27%; inactive means the rest.

SMILES | FBA Mtb inh | GDH-TPI counter-1 | FadD28 binding | Mtb hypoxia rep | Mtb BioA inh | Mtb FBA confirm | GDH-TPI counter-2
COc1ccc(S(=O)(=O)Nc2ccc3c(c2)C(=O)N([C@H](C)CO)C[C@H](C)[C@H](CN(C)S(=O)(=O)c2ccccc2)O3)cc1 | / | / | / | / | 2 | / | /
C[C@@H]1CN([C@@H](C)CO)C(=O)Cc2cc(N(C)C)ccc2O[C@@H]1CN(C)Cc1ccc(Oc2ccccc2)cc1 | / | / | / | / | 0 | / | /
NS(=O)(=O)c1ccc(CCNC(=O)c2cc(-c3ccccc3)nc3ccccc23)cc1 | 2 | 7 | -3 | 5 | 3 | / | /
CC(Oc1ccc2c3c(c(=O)oc2c1)CCCC3)C(=O)NCc1ccncc1 (stereo not given) | 51* | -6 | -4 | 15 | 4 | 7 | -3
CNC(=O)C1Cc2c(-c3ccc4c(c3)OCO4)ccnc2O1 (stereo not given) | 60* | 6 | 0 | / | 9 | 97* | 77*
CC1(C2CC2)NC(=O)N(CC(=O)Nc2ccccc2-c2ccccc2)C1=O (stereo not given) | 4 | 3 | -1 | 9 | / | / | /
O=C(CCC(=O)Nc1ccccc1)NN=Cc1cccnc1 | / | / | / | 1 | / | / | /
Cc1ccc(NS(=O)(=O)c2ccc3c(c2)n(C)c(=O)n3C)c(C)c1 | -3 | -3 | -3 | -3 | 7 | / | /
Nc1nc2ccc(S(=O)(=O)c3ccc4nc(N)sc4c3)cc2s1 | 28* | 8 | -1 | 4 | -1 | 72* | 49*
Cn1c(N)nc2nc(CCc3ccccc3)c(=O)[nH]c2c1=O | 60* | 4 | -2 | -2 | -1 | 8 | 2
CC1=CC(C)[C@H](/C=N/n2c(=O)[nH]c3c([nH]c4ccc(C)cc43)c2=O)C(C)C1 (stereo not given in full) | 53* | 1 | -2 | / | / | -1 | -3
O=C(O)CCNC(=O)COc1ccc2c3c(c(=O)oc2c1)CCCC3 | 66* | 2 | -2 | -1 | / | 40* | 35*
O=C(O)CCc1nn2c3ccccc3n(CC(=O)O)c2nc1=O | 24 | 19 | -2 | -3 | -1 | / | /
CCc1noc(C)c1C(=O)NNC(=O)COc1ccc(C)c(C)c1 | 3 | 9 | -2 | -5 | / | / | /
NC(=O)CSc1nnc2ccc(-c3ccco3)nn12 | 18 | 16 | -2 | / | / | / | /
Cc1nc(NCc2ccco2)c2c3c(sc2n1)CCC3 | 4 | -5 | -3 | / | 7 | / | /
CCn1cc(C(=O)O)c(=O)c2cc(F)c(N3CCN(S(=O)(=O)c4ccc(NC(C)=O)cc4)CC3)cc21 | 50* | 12 | -1 | / | / | -4 | -3
COCCCn1cnc2oc3nc4ccccc4nc3c2c1=O | 100* | 9 | -2 | 9 | -1 | 86* | 64*
Cn1c(-c2ccc(Cl)nc2)nc2ccccc21 | 37* | -1 | 0 | 6 | 2 | 113* | 83*
CC1=NN(c2ccccc2)C(=O)/C1=C/C=C/c1ccccc1 | -2 | 24 | -2 | 11 | / | / | /
CS(=O)(=O)N1C[C@@H](O)COC[C@H]2O[C@@H](CC(=O)NCc3ccccc3)CC[C@@H]21 | / | / | / | / | 0 | / | /
COc1ccc2[nH]c(=O)cc(C(=O)O)c2c1 | 15 | 7 | -1 | 5 | / | / | /
CCOC(=O)C1CCN(C(=O)Cn2cc(C(=O)c3ccco3)c3ccccc32)CC1 | -1 | 13 | -2 | 11 | / | / | /
Cc1noc(C)c1S(=O)(=O)Nc1ccc2c(c1)C(=O)N([C@@H](C)CO)C[C@@H](C)[C@@H](CN(C)C(=O)c1ccccc1)OCCCC[C@@H](C)O2 | / | / | / | / | 0 | / | /
C[C@@H]1CCCCCCCCCCC1=O | 2 | -1 | 1 | -2 | -1 | / | /
SMILES | FBA Mtb inh | GDH-TPI counter-1 | FadD28 binding | Mtb hypoxia rep | Mtb BioA inh | Mtb FBA confirm | GDH-TPI counter-2
CC(=O)Oc1ccc(-c2cc3c(OC(C)=O)cc(OC(C)=O)cc3oc2=O)cc1 | 92* | 8 | -2 | / | -2 | 171* | 195*
O=C(CCN1C(=O)c2ccccc2C1=O)NCc1ccc(F)cc1 | 2 | 1 | -1 | 0 | -2 | / | /
Cc1nnc2sc(-c3ccc(-c4ccc(Cl)c(C(F)(F)F)c4)o3)nn12 | 76* | 15 | -28 | 5 | -2 | 130* | 115*
CC(=O)c1ccc(S(=O)(=O)N2CCCC(N(C)CCc3ccccn3)C2)cc1 (stereo not given) | 76* | -1 | 1 | 3 | 2 | -2 | -5
CCCCN1CCC2C=CCC(C(=O)Nc3ccc(OC)cc3)C2C1=O (stereo not given) | / | / | / | 2 | / | / | /
CCOc1ccc(-n2c(O)c(C=NNC(=O)C3COc4ccccc4O3)c3ccccc3c2=O)cc1 (stereo not given) | / | / | / | -7 | / | / | /
CSc1ccc(/C=C/C(=O)OCC(=O)NCC2CCCO2)cc1 (stereo not given) | 45* | 30 | -3 | 10 | 0 | 53* | 49*
Cc1oc2cc(O)ccc2c(=O)c1-c1cnn(-c2ccccc2)c1 | 41* | 14 | -3 | / | 2 | + | +
COc1ccc(-c2cc(C(=O)O)c3sc(N4CCCCC4)nc3n2)cc1OC | 94* | 20 | 1 | 9 | -1 | 109* | 67*
O=C1c2ccc(-c3ccc4c(c3)C(=O)N(CCCO)C4=O)cc2C(=O)N1CCCO | 36* | 2 | -2 | 6 | 2 | 9 | -5
Cn1c(=O)nc2n(Cc3ccccc3)c3ccccc3cc-2c1=O | 85* | 7 | -3 | 9 | / | 72* | 52*
O=C(c1ccc2c3c(cccc13)CC2)C1CCCN(C(=O)c2ccc[n+]([O-])c2)C1 (stereo not given) | 29* | 16 | 0 | 13 | 0 | + | 165*
CO[C@@H]1CN(C)C(=O)c2cc(NC(=O)C3CCC3)ccc2OC[C@@H](C)N(C(=O)CN(C)C)C[C@@H]1C | / | / | / | / | -1 | / | /
CCN(CC)C(=O)[C@H]1C[C@H](CC(=O)NCCCOC)C(=O)N2CCc3c([nH]c4cc(-c5ccco5)ccc34)[C@]12C | 43* | 7 | 0 | -2 | 0 | 59* | 31*
COc1cc(C(=O)NCCCNc2nc3cc(C)c(C)cc3cc2C#N)cc(OC)c1OC | 52* | 5 | 0 | -3 | / | 75* | 62*
Cc1cc(N2CCOCC2)nc2ccc(NC(=O)CCC(=O)N3CCN(c4ccccc4F)CC3)cc12 | 50* | 16 | -2 | -3 | 0 | 76* | 55*
COc1ccccc1N(N=C1Sc2ccccc2C1=O)C(C)=O | / | / | / | 21 | / | / | /
COc1ccc(-c2cnc3c(c2)C(=O)N([C@H](C)CO)C[C@H](C)[C@@H](CN(C)S(C)(=O)=O)O3)cc1 | / | / | / | / | 5 | / | /
Cc1cccc(NC(=O)C2CCN(S(=O)(=O)c3c(C)noc3/C=C/c3ccco3)CC2)n1 | -2 | 15 | 0 | 8 | / | / | /
Cc1ccc(-c2nc(NN=Cc3cccnc3)c3ccccc3n2)cc1 | / | / | / | 9 | / | / | /
CC1=C(Cl)C2=NS(=O)(=O)CCN2C=C1Cl | 89* | 8 | 0 | -11 | / | 159* | 116*
CCCn1nc2cc(C(=O)NCc3ccc(OC(F)(F)F)cc3)ccc2c1OCC | 37* | 1 | -1 | -8 | 1 | 102* | 81*
O=C1c2ccccc2NC(c2cccc([N+](=O)[O-])c2)N1CCc1ccccc1 (stereo not given) | -2 | 4 | -3 | 15 | 0 | / | /
O=C(NNC(=O)C1C2C=CC(C2)C1C(=O)O)c1cc(Cl)ccc1O (stereo not given) | 65* | 7 | -2 | -12 | -1 | 59* | 55*
CCOc1cc(C2C3=C(CCCC3=O)N(CC(=O)O)C3=C2C(=O)CCC3)ccc1OC | 0 | 7 | -5 | 14 | 0 | / | /

Bioassay records (PubChem)
